As a reminder, the AC50 is the concentration at which the activity in the assay is half-maximal.

Calls of active or inactive are those of the source. How the source made its calls: active means hit-call score of the fitted dose curve at least 0.9, where 1 is the maximum; inactive means score below 0.9.

The values below come from PubChem BioAssay (EPA / NIEHS).

This assay in a line: CEETOX_H295R_OHPROG: CeeTox H295R High-throughput Steroidogenesis Assay for OH-Progesterone (OHPROG) (AID 2283435). The settings on record: actives raise or lower the signal. The method, then:
CEETOX_H295R is a cell-based, multiplexed-readout assay that uses H295R, a human adrenal gland cell line, with measurements taken at 48 hours after chemical dosing in a 96-well plate.CEETOX_H295R_OHPROG is one of 23 assay component(s) measured or calculated from the CEETOX_H295R assay. It is designed to make measurements of hormone induction, a form of inducible reporter, as detected with absorbance signals by HPLC-MS-MS technology.Data from the assay component CEETOX_H295R_OHPROG was analyzed into 1 assay endpoint. This assay endpoint, CEETOX_H295R_OHPROG, was analyzed with bidirectional fitting relative to DMSO as the negative control and baseline of activity. Using a type of inducible reporter, gain or loss-of-signal activity using HPLC-MS-MS was used to understand synthesis of 17alpha-hydroxyprogesterone in H295R cell line at 48hr of chemical exposure. To generalize the intended target to other relatable targets, this assay endpoint is annotated to the steroid hormone intended target family, where the subfamily is progestagens.
Cell culture and media preparation procedures were conducted in accordance with OECD Test No. 456 guidelines, with minor modifications. H295R cells (ATCC CRL-2128) were expanded for 5 passages and frozen in batches in liquid nitrogen. Prior to the steroidogenesis assay, H295R cells were thawed and passed at least 4 times. The maximum passage was 10. Cells were maintained in a 1:1 mixture of DMEM/F12 supplemented with 5ml/L ITS+ Premix (BD Bioscience) and 12.5 ml/L Nu-Serum (BD Bioscience). After seeding cells into 96-well plates at 50-60% confluency, cells were allowed to adhere overnight. Prior to chemical testing, culture medium was replaced with 175 uL medium containing 10 uM forskolin to stimulate steroidogenesis for 48 hours. Following prestimulation, forskolin medium was replaced with medium containing test chemical solubilized in DMSO (ensuring a final concentration of 0.1% DMSO). Test chemicals were incubated for 48 hours, then the medium was removed and split into 2 vials containing approximately 75uL each, and stored at -80 C prior to hormone analysis. For steroid quantification, media samples were shipped to OpAns, LLC (Durham, NC) on dry ice, and samples were thawed to room temperature prior to liquid-liquid extraction. Steroid hormones were extracted from media samples using methyl tertbutyl ether (MTBE). An extra derivatization with dansyl chloride was included for estrogen (estrone and estradiol) detection only. Steroid hormones were separated by HPLC, eluted using a reverse phase C18 gradient with electrospray positive ionization, followed by quantification by tandem mass spectrometry (MS/MS). Data were acquired on a MassHunter Workstation Acquisition version B03.01 (Agilent Technologies, Inc.) and processed using MassHunter Quantitative Analysis for QQQ. Accuracy was determined for each hormone analyte from 3 standards to determine upper and lower limits of quantification (ULOQ and LLOQ, respectively) using a 7-point standard curve. Precision and accuracy of the extraction and quantification methods were calculated as the percent relative standard deviation (%RSD) of the spiked standards and percent spiked standard recovered, respectively. […] Test medium was removed following chemical exposure, and cell viability was evaluated in the same wells by MTT. MTT procedures were as follows: after removal of test medium, 500 uL of 0.5 mg/ml of 3-[4,5-dimethylthiazol-2-y]2,5-diphenyltetrazoliumbromide solution was added to the cells. Following a 4-hour incubation at 37 C and 5% CO2 to allow formazan-crystal formation, the MTT solution was removed and blue formazan salt crystals were solubilized using 500uL anhydrous isopropanol with shaking for 20 minutes. Absorbance was read at 570 and 650nm using a Packard Fusion microplate reader. Background correction of absorbance units was used to determine percent change relative to controls. […]
Regarding `CCCCOC(=O)c1ccc(O)cc1`, the AC50 was 5 µM (active). As for `O=c1c(-c2ccc(O)cc2)coc2cc(O)cc(O)c12`, the AC50 was 30.5 µM (active).

With `O=C(Nc1ccc(Cl)cc1)Nc1ccc(Cl)c(Cl)c1`, the AC50 was 0.418 µM (active). With `Cc1c2ccccc2c(C)c2c1ccc1ccccc12`, the outcome was inactive. The same measure, in the same setting: the result for `O=C1c2ccccc2C(=O)N1CCc1noc(-c2ccc(CN3CCCCCC3)s2)n1` reads “inactive”. On to `CC(C)(c1cc(Br)c(O)c(Br)c1)c1cc(Br)c(O)c(Br)c1`, for which the AC50 was 4.41 µM (active). Still for that read-out and setting: the result for `O=C1CCC(C2CCCCC2)CC1` reads 76.8 µM (active); that for `COc1cccc([C@H](O)C2CCN(CCc3ccc(F)cc3)CC2)c1OC`, 19.7 µM (active). As to `CCCCCCCCOC(=O)c1cc(O)c(O)c(O)c1`, the compound was called inactive. On to `CCCCCCCCN(C)CCCCCCCC`, for which the half-maximal activity concentration (AC50) is 50 µM (active). Take `NC(=O)c1nc(-c2cccc(-c3cc(F)ccc3OCC(F)(F)C(F)(F)F)c2)n[nH]1`: the result was inactive. As for `Oc1ccc2ccccc2c1`, the AC50 is 13.8 µM (active).

For the compound `Cc1cc2c(cc1C(F)(F)F)N(C(=O)Nc1ccc(Oc3cccnc3C)nc1)CC2`, the half-maximal activity concentration (AC50) was 0.591 µM (active). As for `Clc1ccccc1C(c1ccccc1)(c1ccccc1)n1ccnc1`, the AC50 was 0.0684 µM (active). Consider `O=C(O)Cn1c(=O)n(Cc2ccc(Br)cc2F)c(=O)c2ccc(Cl)cc21`, for which the compound was called inactive. For `CC(=O)N1CCN(c2ccc(OC[C@H]3CO[C@](Cn4ccnc4)(c4ccc(Cl)cc4Cl)O3)cc2)CC1`, the AC50 is 0.49 µM (active). Consider `CN1C(=O)N(c2ccccc2Br)Cc2cnc(Nc3ccc4c(c3)OCC(CO)O4)nc21` (centres undefined), for which the outcome was inactive.

With `Cc1ccc2oc(CN(Cc3ccccc3)C(=O)Nc3c(F)cc(F)cc3F)c(-c3ccc(Cl)cc3)c2c1`, the AC50 was 4.83 µM (active). In the case of `OC12N=C(c3ccccc3)SC1Cc1cc(Cl)ccc12` (centres undefined), the compound was classed as inactive. Take `Clc1cc(Cl)c2c(c1)N=C1CCCCCN1C2`: the compound was classed as inactive.

On to `CCCCCCCCCCCC[N+](C)(C)C`, for which the outcome was inactive.

As to `Cc1oc2c(NC(=O)c3c(Cl)cccc3Cl)cccc2c1C(C)(C)O`, the concentration at half-maximal activity (AC50) is 3.07 µM (active).

Consider `CO[C@H]1/C=C/O[C@@]2(C)Oc3c(C)c(O)c4c(O)c(c(/C=N/N5CCN(C)CC5)c(O)c4c3C2=O)NC(=O)/C(C)=C\C=C\[C@H](C)[C@H](O)[C@@H](C)[C@@H](O)[C@@H](C)[C@H](OC(C)=O)[C@@H]1C`, for which the result was inactive. Take `CC(C)(C)c1cc(/C=C2\SC(N)=NC2=O)cc(C(C)(C)C)c1O`: the AC50 was 0.67 µM (active).
